# Only some compounds are listed: those with a hit (about 1.9% of all), similar ones and a draw of the others.
# ClpP mod: qHTS Assay for Activators of ClpP; purified B. subtilis ClpP, FRET peptide cleavage, 20 min; ATP-dependent Clp protease proteolytic subunit (Bacillus subtilis (strain 168)), P80244; AID 651965, 2013; 1.9% of 340,000 active; Potency, µM (highest dose often 57.5 µM); active means well fitted falling curve with a large enough effect; inconclusive means small, poorly fitted or top-dose-only effect; inactive means no such curve, though single readings can be large or run the other way; further: the source files actives as falling curves though it sought activators and does not explain the sign; nearly all actives have a fitted effect of over 65% in size
#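 Buffer: 100 mM Tris/HCl pH8, 100 mM KCl, 0.05% low protease BSA, 2.5% glycerol, 0.01% Tween-20. ClpP 10 microg/mL final; 20 min RT; delta FRET normalized to ADEP and DMSO controls.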
# Epigenetic reg: derepresses silenced GFP reporter in murine cells; murine LDR cells, GFP reporter derepression, 30 h; Potency, µM (titrated, usually from 53.9 µM), usual class: activators; 0.2% of 280,000 active; active means well fitted activation curve with a large enough effect; inconclusive means small, poorly fitted or top-dose-only effect; further: nearly all actives have a fitted effect of over 60% in size
#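 Murine LDR cells carrying a silenced, genomically integrated CMV-driven GFP reporter were exposed to compound for 30 hours at 37 C. After PBS washes, GFP-positive cells (20–120 um objects) were counted by laser-scanning microplate cytometry.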
# Menin-MLL TR inh: displaces Texas Red mutant MLL peptide from human menin | Menin + Texas Red MLL mutant peptide, fluorescence polarization | Potency, µM (series often up to 61.6 µM), actives largely listed as inhibitors | 0.23% of 270,000 active | AID 1768; active means well fitted inhibition curve with a large enough effect in the polarisation, with a control signal flat, not every such curve was filed as active; inconclusive means small, poorly fitted or top-dose-only effect, or effect the other way, or a change in a side signal; inactive means no such curve, though single readings can be large or run the other way; the % refers to the polarisation
# Target sequence (O00255 whole entry, looked up): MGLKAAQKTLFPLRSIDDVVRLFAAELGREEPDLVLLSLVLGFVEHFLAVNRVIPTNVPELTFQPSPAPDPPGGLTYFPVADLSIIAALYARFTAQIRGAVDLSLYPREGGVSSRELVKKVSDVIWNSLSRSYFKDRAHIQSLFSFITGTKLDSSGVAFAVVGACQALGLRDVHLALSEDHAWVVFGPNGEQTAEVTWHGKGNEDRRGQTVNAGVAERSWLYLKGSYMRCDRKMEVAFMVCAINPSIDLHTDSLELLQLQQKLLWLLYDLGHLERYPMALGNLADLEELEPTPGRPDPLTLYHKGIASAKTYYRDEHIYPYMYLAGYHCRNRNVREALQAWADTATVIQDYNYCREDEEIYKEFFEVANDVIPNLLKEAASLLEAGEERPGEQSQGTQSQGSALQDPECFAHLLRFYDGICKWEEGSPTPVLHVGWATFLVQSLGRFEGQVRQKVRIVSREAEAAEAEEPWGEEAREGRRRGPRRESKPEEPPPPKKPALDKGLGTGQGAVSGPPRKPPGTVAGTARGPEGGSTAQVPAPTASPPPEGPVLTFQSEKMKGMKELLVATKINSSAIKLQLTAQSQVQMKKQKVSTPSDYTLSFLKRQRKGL
# PINK1 expr mod: modulators of PINK1 expression. PINK1 immunofluorescence, high-content cytometry, 24 h. Potency, µM (highest dose often 76.6 µM), usual class: activators. 0.2% of 410,000 active; active means well fitted activation curve with a large enough effect; inconclusive means small, poorly fitted or top-dose-only effect; cell line not stated here; further: nearly all actives have a fitted effect of over 65% in size
#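 A stable cell line was treated with compounds at 5 concentrations for 24 hours, with CCCP as control. PINK1 levels and mitochondrial localization were measured by immunofluorescence with mitochondrial, cell and nuclear markers after fixation, read by laser-scanning cytometry.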
# CXXC DNA block: MLL CXXC-DNA interaction inhibition. Potency, µM (highest dose often 115 µM), hits mostly inhibitors. MLL-CXXC / FITC-HOXA9 DNA fluorescence polarization. 0.037% of 290,000 active. Q03164; active means well fitted inhibition curve with a large enough effect in the polarisation, with a control signal flat, not every such curve was filed as active; inconclusive means small, poorly fitted or top-dose-only effect, or effect the other way, or a change in a side signal; inactive means no such curve, though single readings can be large or run the other way; the % refers to the polarisation
#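 Purified MLL-CXXC (added from a 7 uM solution) was preincubated 5 min at ambient with pinned compounds in 50 mM Tris-HCl pH 7.5, 50 mM NaCl, 1 mM DTT, 0.05% BSA. Fluorescein-labeled HOX-A9 DNA (50 nM solution) followed, 30 min, then polarization read.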
# Menin-MLL FL inh: displaces fluorescein MLL peptide from human menin; FP activity change, % at 61.4 µM; Fluorescence polarization, fluorescein-MLL peptide displacement from menin; 290,000 tested, under 10 active; active means well fitted curve in the direction sought with a large enough effect in the polarisation, not every such curve was filed as active; inconclusive means small, poorly fitted or top-dose-only effect, or effect the other way, or a change in a side signal; inactive means no such curve, though single readings can be large or run the other way; the % refers to the polarisation
# Hits are given with their value; - = inactive; ? = inconclusive; . = not tested or not shown; ! = not confirmed by another sample.
SMILES,ClpP mod,Epigenetic reg,Menin-MLL TR inh,PINK1 expr mod,CXXC DNA block,Menin-MLL FL inh
Cc1ccccc1-n1cc(CNC(=O)CN2Cc3ccccc3OC(C)C2)cn1 (stereo unspecified),.,.,.,-,.,.
Cc1cccc2cc(CN(C(=O)c3ccc(C(F)(F)F)cc3)C3CC3)c(N3CCC(O)CC3)nc12,.,.,.,-,.,.
CN1CCN(CC(=O)Nc2ccc(Oc3ccccc3)cc2)CC1,-,-,-,-,-,-
CCc1ccccc1OCC(=O)Nc1ccc(N2CCCC2)cc1C,.,.,.,28.2µM,.,.
COc1ccc(-c2ncncc2-c2ccc(OC)c(OC)c2)c(O)c1,20µM,.,-,-,-,-
c1ccc2[nH]c(-c3ccnc4ccccc34)nc2c1,15.8µM!,-,-,-,-,-
O=[N+]([O-])c1ccc(/C=C2\C=Cc3ccccc32)cc1,-,.,.,-,.,.
Cc1ccc(C)c(NC(=O)c2ccccc2NS(=O)(=O)c2cc([N+](=O)[O-])ccc2C)c1,-,-,?,8.9µM,-,-
CCN1CCN(c2cc(C)c3cc(NC(=O)c4cc(OC)c(OC)c(OC)c4)ccc3n2)CC1,?,-,.,-,.,.
Clc1cccc(N2CCN(c3ncnc4c3nc3n4CCCCC3)CC2)c1,-,-,.,-,.,.
CSCC[C@H](NC(=O)[C@H](Cc1c[nH]c2ccccc12)NC(=O)CNC(=O)[C@H](Cc1ccc(O)cc1)NC(=O)[C@H](C)NC(=O)[C@H](CCC(=O)O)NC(=O)[C@H](CCC(=O)O)NC(=O)[C@H](CCC(=O)O)NC(=O)[C@H](CCC(=O)O)NC(=O)[C@H](CCC(=O)O)NC(=O)[C@H](CC(C)C)NC(=O)[C@H](Cc1c[nH]c2ccccc12)NC(=O)[C@@H]1CCCN1C(=O)CNC(=O)[C@@H]1CCC(=O)N1)C(=O)N[C@@H](CC(=O)O)C(=O)N[C@@H](Cc1ccccc1)C(=O)NCC(=O)O,.,.,-,.,.,-
COc1cc(/C=C/C(=O)O)ccc1O,?,-,-,-,.,-
CC(C)OC(=O)c1c2c(n3ccccc13)C(=O)c1ccccc1C2=O,.,10µM,?,-,-,?
C=CCNC(=O)C1CCN(c2nc(C)cc(-c3ccccc3)n2)CC1,25.1µM,-,-,-,-,-
CC(=O)c1ccc(F)c(-c2cc(C)cc3c2OC(CNC(=O)c2cccnc2)C3)c1 (stereo unspecified),.,.,.,-,.,.
O=C1c2ccccc2NC(c2cccc(F)c2)N1Cc1ccco1 (stereo unspecified),17.8µM,-,-,-,-,-
COc1ccc(C2Nc3ccccc3C(=O)N2Cc2ccccc2)cc1CSc1ccccn1 (stereo unspecified),14µM,-,-,-,-,-
COCCCn1c(CCC(=O)O)ccc1-c1cccs1,?,-,-,-,-,-
COC(=O)c1ccc(COc2ccc3ccc(=O)oc3c2)o1,-,.,-,-,-,-
CN(C)CCNC(=O)c1ccc2c(c1)NC(=O)C(CS(=O)(=O)Cc1cccc(Br)c1)N2 (stereo unspecified),31.6µM,-,.,-,.,.
COc1ccc(C2Nc3ccccc3C(=O)N2c2ccc(F)cc2)cc1CSc1ccccn1 (stereo unspecified),8.9µM,-,-,?,-,-
CCCN1CC=C2C(C#N)=C(N)C(C#N)(C#N)C(c3cccc(OC)c3OC)C2C1 (stereo unspecified),-,-,-,10µM,?,?
Cc1cc(NC(=O)c2ccccc2Cl)no1,-,-,-,-,-,-
COc1ccc(-n2c(/C=C/c3c(C)[nH]c4ccccc34)nc3ccccc3c2=O)cc1,-,10µM,.,-,.,.
Cc1ncc(C23CC4CC(CC(C4)C2)C3)[nH]1,-,-,-,-,-,-
SMILES,ClpP mod,Epigenetic reg,Menin-MLL TR inh,PINK1 expr mod,CXXC DNA block,Menin-MLL FL inh
CCN(CC)c1ccc(/C=C(/C#N)C(=O)NCc2ccccc2)o1,-,?,-,32µM,-,?
c1ccc(Cn2nnc3c(N4CCOCC4)ncnc32)cc1,-,-,-,-,-,-
Cc1ccc(C)c(NC(=O)Cn2c(=O)n(Cc3ccco3)c(=O)c3oc4ccccc4c32)c1,31.6µM,?,.,-,.,.
FC(F)(F)c1cnc(NNC(=S)Nc2ccccc2Cl)c(Cl)c1,-,-,-,?,-,-
COc1cccc(CNc2nc3ccc(C)cc3n3cnnc23)c1,-,?,.,39.8µM,-,-
Cc1cccn2c(=O)c3cc(C(=O)NC4CCCC4)c(=N)n(C4CCCC4)c3nc12,?,-,-,-,-,-
Cc1ccccc1NC(NC(=O)c1cccs1)C(Cl)(Cl)Cl (stereo unspecified),25µM,-,?,-,-,-
O=C(NCC1(N2CCOCC2)CCCC1)c1cnn(-c2nccc(-c3cccs3)n2)c1C1CC1,.,.,.,-,.,.
O=C(Cc1ccc(S(=O)(=O)N2CCOCC2)s1)Nc1ccccc1N1CCOCC1,14µM,-,-,-,-,-
COc1ccc2nc(CC(C)(C)CC(=O)O)c[n+]([O-])c2c1,15.8µM,-,-,-,-,-
COC(=O)c1cc(COc2ccc3ccc(=O)oc3c2)c(C)o1,14µM,-,-,-,-,-
c1ccc(-c2ccc(OCCN3CCCC3)cc2)cc1,.,.,-,.,.,-
Cc1ccccc1C(=O)c1cccn1CC(=O)NCc1ccccc1Cl,-,.,?,-,-,-
CSc1nnc(C)c(=O)n1COC(=O)COc1ccccc1F,.,-,-,-,-,-
Cc1cc(C)c(OCC(=O)Nc2cccc(-c3nc4ncccc4o3)c2)c(Br)c1,-,-,.,-,.,.
CC(C)=NNC(=O)CN1C(=O)NC2NC(=O)NC21 (stereo unspecified),28µM,-,-,-,?,-
COc1ccc(S(=O)(=O)n2ccnc2)c2cccnc12,13µM,-,-,-,-,-
CCOc1ccc(-c2ccc3nnc(SCC(=O)NCC4CCCO4)n3n2)cc1 (stereo unspecified),32µM,.,.,-,.,.
CN(C)CC(C)(O)c1ccc2c(c1)CN(Cc1cccn1-c1ncccn1)CCO2 (stereo unspecified),.,.,.,-,.,.
CC1(C)CC(=O)C2=C(C1)N(CCN1CCOCC1)C1=C(C(=O)CC(C)(C)C1)C2c1cccc(F)c1,28µM,-,-,-,-,-
CSC1=NC(NCCCO)c2c(sc3c2CC(C)(C)OC3)N1 (stereo unspecified),11.2µM,-,-,-,-,-
NC(=O)c1c(NC(=O)c2ccccc2)sc2c1CCC2,.,.,?,-,-,-
O=C1c2ccccc2NC(c2ccncc2)N1c1ccccn1 (stereo unspecified),28µM,-,-,-,-,-
O=C(COC(=O)c1ccco1)Nc1ccc2c(c1)OCO2,-,-,-,-,-,-
COc1cc(-c2cc(C(=O)NCc3ccco3)c3ccccc3n2)cc(OC)c1OC,-,.,-,-,-,-
COc1ccc(CNC(=O)C2CCN(Cc3nc(-c4ccc(OC)c(OC)c4)oc3C)CC2)cc1,-,-,.,-,.,.
Nc1cc2sc(-c3ccc(C(=O)O)cc3)nc2cc1Cl,4.5µM,-,-,-,-,-
Cc1ccc(-c2nc(SCC(=O)NCC3CCCO3)c(-c3ccc(Cl)cc3)[nH]2)cc1 (stereo unspecified),-,-,-,-,-,-
COc1ccc(C(=O)NCCn2cc(SCc3cccc(F)c3)c3ccccc32)cc1OC,-,-,.,-,.,.

# Assay outcomes: PubChem BioAssay, National Center for Advancing Translational Sciences (NCATS)
